From PubChem
RBX1-CUL1 inh = inhibitors of human ROC1-CUL1 ubiquitin ligase activity | inhibition, % at 10 µM | in vitro K48 di-Ub FRET, acceptor:donor ratio, 45 min | P62877+Q13616 | AID 1347404 | 140,000 compounds, 0.6% hits; in the data active means inhibition above about 25%
* = called active by the depositor. The sample as a whole holds a higher share of hits than the screen did.

SMILES	RBX1-CUL1 inh
O=C(c1ccc(C2CCCN2C(=O)c2ccn[nH]2)s1)N1CCCOCC1 (stereo not given)	5
CCc1cnc(-c2cccc(-c3ccn(CCN(C)C)n3)c2)nc1	-8
CCOc1ccc(/C=C/c2nn(-c3ccccc3)c3c(=O)ccccc23)cc1	-6
O=C(Nc1ccccc1Br)c1cncc(Br)c1	-14
O=C(Nc1ccc(S(=O)(=O)Nc2ccc(Cl)nn2)cc1)c1ccc(COc2cccc(Cl)c2)o1	14
O=C1Oc2ccc3ccccc3c2C(=O)C1CC1C(=O)Oc2ccc3ccccc3c2C1=O (stereo not given)	32*
CCCN1C(=O)C(C#N)=C(C)/C(=C\c2ccc(-c3ccccc3)o2)C1=O	8
O=C(Oc1cc(=O)n(-c2ccccc2)c2c1CCCC2)c1ccccc1	5
C/C(=N/Nc1ccccc1[N+](=O)[O-])c1ccc(-c2ccccc2)cc1	-2
CCc1c(C)[nH]n(-c2nc3ccccc3s2)c1=O	6
Cc1ccc(SCc2[nH]nc3c2C(c2ccc(F)c(F)c2)C(C#N)C(=N)O3)cc1 (stereo not given)	-7
CN1C(=O)/C(=C/c2cc(Br)c(Sc3ccc(Cl)cc3)o2)C(=O)NC1=S	48*
CCOc1cc(C=C2C(=O)NC(=S)NC2=O)cc(Cl)c1OCc1ccc(C(=O)O)cc1	50*
Cc1ccccc1NC(=O)CN1C(=O)S/C(=C\c2ccc(-c3cc(C(=O)O)ccc3C)o2)C1=O	-1
Cc1cc(Br)c(NC(=O)CN2CCC(C)CC2)cc1C	5
O=C(O)c1ccc(-c2ccc(-c3nc4sc5c(c4c(=O)[nH]3)CCCCC5)o2)cc1	5
COc1cc(C=C2C(=O)c3ccccc3C2=O)cc(Br)c1OCC(=O)O	76*
CCc1ccc(C)c(OC(=O)c2ccc(C)cc2)c1	-7
Cc1ccccc1Cn1cc(/C=C2/C(=N)N3C(c4ccc(F)cc4)=CSC3=NC2=O)c2ccccc21	-5
Cc1ccc2c(nc3s/c(=C/c4cn(Cc5ccc(Cl)cc5Cl)nc4-c4ccccc4)c(=O)n32)c1C	-5
CCC(C)NC(=O)c1ccc(F)c(S(=O)(=O)N2CCOCC2)c1 (stereo not given)	11
N#Cc1c(N)c(C(=O)c2ccc(Br)cc2)n2ccccc12	-5
O=C(O)c1cccc(-c2ccc(/C=c3/sc4n(c3=O)C(c3cccc(F)c3)C3=C(N=4)c4ccccc4CC3)o2)c1 (stereo not given)	73*
O=C1ON=C(c2ccccc2)/C1=C/c1ccc(Br)s1	-5
CCn1c(=O)c2c(nc3n2CCCN3c2ccc(OC)cc2)n(C)c1=O	-3
SMILES	RBX1-CUL1 inh
CCOCC(=O)Nc1ccccc1OC	1
CCCCC(=O)NCCc1nc2ccccc2[nH]1	0
O=C1c2ccccc2N(c2ccccc2)C(=O)C1Sc1ccccc1 (stereo not given)	5
O=C1NC(=S)NC(=O)C1=Cc1ccc(-c2ccccc2Cl)o1	1
O=C(O)CNS(=O)(=O)c1cccc2ccccc12	7
N#CC1C(=N)OC2=C(C(=O)CCC2)C1c1ccc(-c2ccccc2)cc1 (stereo not given)	9
COc1cc(/C=C2\C(=O)N(c3ccc(Cl)cc3)N=C2C(F)(F)F)ccc1OC(=O)c1ccco1	-3
COc1cc(C(c2c(C)[nH][nH]c2=O)c2c(C)[nH][nH]c2=O)ccc1OC(=O)c1cccc(C)c1	9
Cc1nc(Cl)c(C(=O)N2CCC(C)CC2)c(C)c1Cl	2
O=C(O)c1ccc2c(c1)C1C=CCC1C(C1CC=CCC1)N2 (stereo not given)	101*
O=C1NN(c2ccccc2)C(=O)/C1=C/c1cn(CCCOc2ccc(Cl)cc2)c2ccccc12	-3
Cc1ccoc1C(=O)NCc1nc(-c2cccc(NC(=O)c3ccccn3)c2)oc1C	-8
CCSc1nnc(NC(=O)/C=C/c2ccco2)s1	1
O=C(/C=C/c1ccco1)NCC12CC3CC(C1)CC(CNC(=O)/C=C/c1ccco1)(C3)C2	103*
CN(Cc1cccs1)C(=O)c1cc(COc2ccc(F)cc2F)[nH]n1	3
O=C(CCCOc1ccc(Cl)cc1Cl)NNC(=O)CCC(=O)NNC(=O)CCCOc1ccc(Cl)cc1Cl	-11
CC(C)(Oc1ccc(C2CCCCC2)cc1)C(=O)O	66*
COc1ccc(/C=C2\C(=O)NN(c3ccc(Br)cc3)C2=O)cc1Br	20
Cc1ccc(C(=O)c2coc3c2C(=O)C(=O)c2ccccc2-3)cc1	4
CCN1CCN(C2(C(=O)NCc3cccc(C)c3)Cc3ccccc3C2)CC1	14
O=C(CN1C(=O)S/C(=C/c2ccc(-c3ccc(Cl)c(C(=O)O)c3)o2)C1=O)Nc1ccccc1	104*
COc1cc(/C=C2\C(=O)NN(c3ccccc3)C2=O)cc(I)c1OCc1ccc(Cl)c(Cl)c1	12
O=C1C(Cl)=C(N2CCN(S(=O)(=O)c3ccc(Cl)cc3)CC2)C(=O)c2ccccc21	1
CC(C)N1CCNC(=O)C1CC(=O)OCc1ccccc1 (stereo not given)	-8
COc1cc(/C=C2\SC(=O)N(Cc3ccc(F)cc3)C2=O)c(Br)cc1OCC(=O)O	9
SMILES	RBX1-CUL1 inh
CCOc1ccc(OCC)c(N2C(=O)NC(=O)/C(=C\c3ccc(Br)o3)C2=O)c1	76*
O=C(Oc1ccccc1)c1ccccc1C(=O)N(NC(=O)C(O)(c1ccc(Cl)cc1)c1ccc(Cl)cc1)c1ccccc1	-8
Cc1cc(CN2CCN(Cc3ccccc3)C(CCO)C2)n[nH]1 (stereo not given)	4
CCOC(=O)C1=C(C)N=c2s/c(=C\c3ccc4c(c3)OCO4)c(=O)n2C1c1ccc(OC)cc1 (stereo not given)	10
Cc1nnc(SCN2C(=O)c3ccccc3C2=O)[nH]c1=O	2
Cc1ccc(N2C(=O)/C(=C/c3cc(C)n(C(C)C)c3C)C(=O)NC2=S)c(C)c1	-7
N#Cc1cc2c(nc1SCN1C(=O)c3ccccc3C1=O)CCC2	0
CCOC(=O)C1C(C)=NC(=O)NC1c1ccc(CC(C)C)cc1 (stereo not given)	10
Cc1cc(C)c2c(c1)c(-c1ccccc1)c(-c1ccccc1)n2CC(O)Cn1cnc(-c2ccccc2)c1-c1ccccc1 (stereo not given)	-7
Nc1nc(N)c2sc3nc(-c4cccs4)cc(-c4ccc(F)cc4)c3c2n1	6
CN(C(=O)/C=C/c1cccnc1)C1CCCN(CCc2ccccc2)C1 (stereo not given)	-1
CCOC(=O)C1=C(C)n2c(s/c(=C/c3ccc4c(c3)OCO4)c2=O)=NC1c1cc(OC)ccc1O (stereo not given)	2
COc1ccc2occ(C(=O)c3coc4ccc(OC)cc34)c2c1	1
COC(=O)C1CCN(CC(O)COc2ccc(CN3CCNC(=O)C3(C)C)cc2)CC1 (stereo not given)	1
Cc1cccc(/C=N/NC(=O)c2cccc([N+](=O)[O-])c2)c1	2
c1ccc2c(c1)cc(N1CCCC1)c1ccccc12	90*
NNS(=O)(=O)c1ccc2ccccc2c1	-1
COc1cc(-c2c(F)c(F)c(F)c(F)c2F)nc(N)n1	35*
Cc1c(C(=O)O)c2c(n1Cc1ccccc1)C(=O)c1ccc(Br)cc1-2	5
O=C(O)c1ccc(-c2ccc(/C=C3\SC(=O)N(Cc4ccc(F)cc4)C3=O)o2)cc1Cl	92*
O=C(NNc1ccc([N+](=O)[O-])cc1[N+](=O)[O-])c1cccc2ccccc12	-9
N=c1c2sc3nc(-c4cccs4)cc(C(F)(F)F)c3c2ncn1N	39*
